The record followed here is ChEMBL document CHEMBL1201862, “PubChem BioAssay data set” (2004).

This assay has as its target Beta Lactamase (Pseudomonas aeruginosa) (UniProt Q932Y6). In words: Late stage assay provider results from the probe development efforts to identify selective inhibitors of VIM-2 metallo-beta-lactamase: VIM-2-transformed E. coli growth inhibition in the presence of imipenem (synergy). Format: functional.

On to `O=c1[nH]c2c(s1)[C@H](c1cccnc1)[C@H]1C3CC[C@@H](C3)[C@H]1S2`, for which the MIC is > 100 µM (active).
